# Compound activity as filed in PubChem BioAssay.
# The list is not random: actives were taken first. Their share in the collection is about 9.3%.
# SMN2 splice enh – qHTS Assay for Enhancers of SMN2 Splice Variant Expression. HEK293 SMN2-luciferase splicing reporter, luminescence, 30-36 h. Potency, µM (top dose mostly 46.1 µM), hits mostly activators. hit rate 2.8% among 210,000. AID 1458, 2008; further: nearly all actives have a fitted effect of over 55% in size
#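 qHTS luciferase splicing reporter: luminescence rises when SMN2 exon 7 is included in transfected HEK293 cells. Compound exposure lasted 30-36 h at 37C, with 4.5 mM final sodium butyrate as control, followed by a ONE-Glo read.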
# NPC1 prom act – qHTS Assay for NPC1 Promoter Activators; hit rate 2.4% among 320,000; Huh7 NPC1 promoter luciferase reporter, 24 h; Potency, µM (highest dose often 9.22 µM), hits mostly activators; further: nearly all actives have a fitted effect of over 60% in size
#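 Huh7 reporter cells (NPC1 promoter driving luciferase) are dosed with compound for 24 h at 37 °C, 5% CO2; luciferase detection reagent is then added and luminescence measured after 10 min at ambient temperature.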
# ELG1 genotoxic – qHTS screen for small molecules that induce genotoxicity in human embryonic kidney (HEK293T) cells expressing luciferase-tagged ELG1; HEK293T ELG1-luciferase reporter, luminescence, 16 h; Potency, µM (doses to about 46 µM), actives largely listed as activators; hit rate 1.3% among 330,000; AID 504466, 2011; further: nearly all actives have a fitted effect of over 60% in size
#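 HEK293T cells expressing luciferase-tagged ELG1 were exposed to compound or DMSO vehicle for 16 hr at 37 °C and 5% CO2. Luciferase activity was then measured with ONE-Glo after 30 min at room temperature.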
# ELG1 DNA repair – qHTS screen for small molecules that inhibit ELG1-dependent DNA repair in human embryonic kidney (HEK293T) cells expressing luciferase-tagged ELG1 | AID 504467, 2011 | hit rate 2.3% among 330,000 | HEK293T ELG1-luciferase reporter, luminescence, 16 h; DNA damage induced by 5-fluorouridine | Potency, µM (titrated, usually from 46.1 µM), most hits filed as inhibitors; further: nearly all actives have a fitted effect of over 55% in size
#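 Quantitative HTS, concentration-response format. 2,000 cells/well co-treated with 5-fluorouridine and compound, 16 hr in 5% CO2 at 37 °C; ONE-Glo luminescence read after 30 min.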
# Rab9 prom act – qHTS Assay for Rab9 Promoter Activators. Huh7 Rab9 promoter-luciferase reporter, luminescence, 24 h. Potency, µM (top dose mostly 9.22 µM), actives largely listed as activators. hit rate 2.8% among 320,000. AID 485297, 2010; further: nearly all actives have a fitted effect of over 60% in size
#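 Luciferase signal after 10 min detection reagent at ambient indicates Rab9 promoter upregulation; stably transfected Huh7 cells were treated 24 h with compound in DMSO at 37 °C, 5% CO2.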
# FLuc modulator – qHTS profiling assay for firefly luciferase inhibitor/activator using purifed enzyme and Km concentrations of substrates (counterscreen for miR-21 project); Luciferin 4-monooxygenase (Photinus pyralis), P08659; purified FLuc, Km substrates, luminescence inhibition; Potency, µM (series often up to 57.5 µM), hits mostly inhibitors; hit rate 6.9% among 360,000; AID 588342, 2011; further: nearly all actives have a fitted effect of over 55% in size
# Target sequence (P08659 whole entry, looked up): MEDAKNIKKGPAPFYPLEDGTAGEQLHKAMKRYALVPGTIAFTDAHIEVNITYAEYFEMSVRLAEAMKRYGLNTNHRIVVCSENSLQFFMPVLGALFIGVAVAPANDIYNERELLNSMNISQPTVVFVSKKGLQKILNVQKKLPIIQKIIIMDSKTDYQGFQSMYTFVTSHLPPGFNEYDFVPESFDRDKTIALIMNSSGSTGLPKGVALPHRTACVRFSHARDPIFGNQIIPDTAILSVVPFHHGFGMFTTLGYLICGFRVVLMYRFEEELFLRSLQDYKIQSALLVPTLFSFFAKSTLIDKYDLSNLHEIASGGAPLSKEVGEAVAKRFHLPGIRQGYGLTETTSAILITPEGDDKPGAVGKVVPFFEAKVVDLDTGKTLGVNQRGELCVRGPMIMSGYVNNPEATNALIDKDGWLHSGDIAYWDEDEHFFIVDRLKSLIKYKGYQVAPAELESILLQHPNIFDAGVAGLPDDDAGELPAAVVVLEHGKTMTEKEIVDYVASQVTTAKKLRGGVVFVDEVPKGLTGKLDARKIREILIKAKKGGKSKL
#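 Purified P. pyralis luciferase (10nM final) with 10uM D-luciferin and 10uM ATP (Km levels) in 50mM Tris acetate pH 7.5, 10mM Mg acetate, 0.01% Tween-20, 0.05% BSA; qHTS 6-point titration, ~60 µM downward; luminescence read.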
# Numbers stand for hits; – = inactive; ? = inconclusive; · = no result shown. The call rests on the fitted dose curve; in most records, active means well fitted curve in the direction sought with a large enough effect; inconclusive means small, poorly fitted or top-dose-only effect, or another doubt; inactive means no such curve, though single readings can be large; an effect the other way counts as inactive or inconclusive.
SMILES,SMN2 splice enh,NPC1 prom act,ELG1 genotoxic,ELG1 DNA repair,Rab9 prom act,FLuc modulator
CCc1c(C(=O)Nc2ccc(OC)cc2)[nH]c(C)c1C(C)=O,22µM,–,–,?,–,?
COc1ccc(-c2cc3ccc(OC(C)C(=O)O)cc3oc2=O)cc1 (stereo unspecified),·,–,?,?,–,27µM
O=[N+]([O-])c1ccc(C(c2sc3nc(-c4ccco4)nn3c2O)N2CCN(c3cccc(Cl)c3)CC2)cc1 (stereo unspecified),·,·,·,·,·,19µM
Cc1cc2nc(-c3ccc(SCc4ccccn4)nc3)[nH]c2cc1C,–,?,–,?,2.51µM,5.36µM
Cc1ccc(NC(=S)Nc2ccc3cn[nH]c3c2)c(C)c1,–,–,–,–,–,–
O=C(CCCN1C(=O)/C(=C/c2ccccc2)SC1=S)Nc1ccccc1O,–,–,–,–,–,–
Fc1cccc(/C=N/Nc2ncnc3nc[nH]c23)c1,10µM,?,–,?,3.5µM,19µM
N#Cc1c(N2CCCC(O)C2)nc(N)c2c(N)nc3c(c12)CC(=O)N3C12CC3CC(CC(C3)C1)C2 (stereo unspecified),–,–,–,?,–,5.4µM
Cc1ccc(Cl)c(OCC(=O)Nc2cccnc2)c1,·,?,?,?,–,15µM
O=C(Nc1nc(-c2cccs2)cs1)c1ccco1,13µM,4µM,10µM,?,3.2µM,8.5µM
COc1nc(Nc2ccc3c(c2)OCO3)nc(OC)n1,–,–,?,?,–,–
COc1cccc(Nc2nc(-c3ccc4c(c3)OCCO4)cs2)c1,14µM,?,?,?,3.2µM,3.4µM
CCC(C)Nc1nc(-c2cccc(OC)c2O)nc2ccccc12 (stereo unspecified),–,–,–,–,–,–
Cc1cccc(NC(=O)c2cnc3ccccn3c2=O)c1,0.708µM,0.631µM,0.411µM,?,0.316µM,0.675µM
COc1ccc(/C=N/n2c(SC)nnc2-c2ccccc2)cc1C,–,·,·,·,·,–
COc1ccc(-c2cc(C(=O)NCc3cccs3)no2)cc1,·,2.5µM,?,?,4.5µM,?
COc1ccc(NC(=S)NC(=O)c2csnn2)cc1,·,–,–,–,–,?
Cc1cc2ncc(C(=O)Nc3ccsc3C(=O)O)c(C)n2n1,–,?,?,?,?,12µM
Cc1cccc(NC2SC(=O)N(c3ccccc3)C2=O)c1 (stereo unspecified),?,–,–,?,–,–
CC(C)CCN1C(=O)c2ccc(C(=O)Nc3ccc(O)cc3C(=O)O)cc2C1=O,·,–,–,–,–,19µM
O=C(NCc1ccco1)c1cc(-c2cccc(Cl)c2)on1,–,–,?,?,–,–
CCOC(=O)C(C)(C)N(Cc1ccc(Cl)cc1)S(=O)(=O)c1ccc(Cl)c([N+](=O)[O-])c1,–,–,–,18.4µM,–,–
CCN(CC)c1ccc(C=Nc2ccccc2)c(O)c1,–,–,–,–,–,4.3µM
CCOC(=O)c1sc(NC(=O)c2cccnc2)nc1C,–,–,?,?,–,15µM
O=C(CSc1cccs1)NCCc1ccccc1,–,–,–,?,–,?
SMILES,SMN2 splice enh,NPC1 prom act,ELG1 genotoxic,ELG1 DNA repair,Rab9 prom act,FLuc modulator
COc1ccccc1OCC(=O)Nc1cc(C)ccc1NC(=O)c1ccco1,·,–,–,?,–,–
Cc1cccc(NC(=O)Nc2ccc(C)c(C)c2)n1,?,?,?,?,?,2.1µM
N#Cc1nc(-c2cccs2)oc1NCC1CCCO1 (stereo unspecified),–,–,–,–,–,–
COc1ccc(/C=C/C(=O)c2cc(O)ccc2O)cc1,–,·,·,·,·,·
O=C(CSc1nc2ccccc2o1)NC(=O)NCc1ccccc1,–,–,–,?,–,–
COc1ccc(NC(=O)O/N=C/c2ccc(N(C)C)cc2)cc1,·,–,–,–,–,21.3µM
Clc1ccc(C2=NNC(=NCc3ccccc3)SC2)cc1,–,?,–,?,?,17µM
O=C(Nc1ccccc1)c1cc2ccccc2o1,13µM,2.8µM,?,?,1.6µM,1.2µM
CCn1c(SCC(=O)NCc2ccccc2)nnc1C(CO)NC(=O)c1ccccc1 (stereo unspecified),·,–,–,–,–,–
COc1cc(NC(=O)c2ccc3c(c2)OCO3)ccc1NC(=O)C(C)C,–,–,–,–,–,15.1µM
CCOc1ccc2nc(NC(=O)c3cc(=O)c4ccc(C)cc4o3)sc2c1,–,·,·,·,·,?
COc1ccc(CNC(=O)c2cc(-c3cccs3)on2)cc1,–,–,–,?,–,–
COc1ccc(Cn2c(=O)sc3ccccc3c2=O)cc1,–,–,–,–,–,–
CC(C)Oc1ccc(CNC(=O)Cn2c(=O)c3cccn3c3cccnc32)cc1,·,–,–,–,–,–
c1ccc(CCNc2ncnc3ccccc23)cc1,·,–,–,?,–,12µM
COc1ccc(Nc2oc(-c3ccccc3)nc2C#N)cc1,?,1.8µM,?,?,1.6µM,?
Cn1cc(C(=O)c2cccc(Cl)c2Cl)cc1C#N,–,–,–,–,–,–
CCOc1ccccc1CN1CCC(O)CC1,–,–,–,–,–,–
O=C(Nc1ccc(F)cc1)c1cccc(C(=O)Nc2ccc(F)cc2)c1,·,–,–,–,–,–
COc1ccc(S(=O)(=O)Nc2cccc(-c3ccc(N4CCCCCC4)nn3)c2)cc1,·,·,·,·,·,6.7µM
N#CC1(C#N)C(c2ccccc2)OC23CCCCCC2C1(C#N)C(=N)O3 (stereo unspecified),–,–,–,–,–,–
O=C1c2ccccc2C(=O)N1CC1=NCCc2ccccc21,–,–,–,–,–,?
CCC(C)C(=O)Nc1nc(C)c(-c2csc(Nc3cc(OC)ccc3OC)n2)s1 (stereo unspecified),–,–,–,?,–,–
Cc1cc(NC(=O)CSc2ccc(F)cc2)no1,–,–,–,–,–,–
Cc1ccc(NC(=O)c2ccc(N3CCOCC3)c([N+](=O)[O-])c2)cc1S(=O)(=O)N1CCOCC1,–,–,–,21µM,–,–
SMILES,SMN2 splice enh,NPC1 prom act,ELG1 genotoxic,ELG1 DNA repair,Rab9 prom act,FLuc modulator
CC(C)(C)c1ccc(/C=C/C(=O)Nc2ccncc2)cc1,–,–,–,?,–,4.8µM
Nc1ccccc1C(=O)Nc1ccc(Cl)cc1Cl,·,?,?,?,2.51µM,10.7µM
Cc1cccc(OCC(=O)Nc2ccc(N3CCN(C(=O)c4ccccc4)CC3)cc2)c1,–,–,–,18µM,–,–
CCOc1ccc(N(C)C(=O)C2CCN(S(=O)(=O)c3c(C)noc3/C=C/c3ccc(C)cc3)CC2)cc1,·,·,·,·,·,–
Cc1cc(C)c2sc(NC(=O)c3ccc(N4C(=O)CCC4=O)cc3)nc2c1,·,–,–,–,–,2.39µM
CC(C)N(Cc1nc(-c2ccc(Cl)cc2)no1)C(=O)CCCN1C(=O)c2ccccc2C1=O,–,–,–,23µM,–,–
